VACV mCherry inh – inhibitors of vaccinia virus infection (mCherry reporter signal); AID 720579; Potency, µM (titrated, usually from 36.5 µM), for inactives: at the top dose activity change, negative = inhibition, most hits filed as inhibitors; hit rate 0.63% among 310,000; Vaccinia virus mCherry reporter infection, fluorescence; calls by dose curve; tested in A549 cells; note: potency is the fitted concentration of half-maximal effect; nearly all actives have a fitted effect of over 35% in size
FMDV inh – antivirals against foot and mouth disease virus; FMDV antiviral cell-based qHTS; Potency, µM (top dose mostly 57.9 µM), for the others: at the top dose activity change, negative = inhibition, most hits filed as inhibitors; hit rate 1.2% among 410,000; AID 1159524; calls by dose curve; tested in HEK293T cells; note: read-out not given here; potency is the fitted concentration of half-maximal effect; nearly all actives have a fitted effect of over 45% in size
Marburg entry inh – Marburg virus entry inhibition | Marburg virus pseudotyped entry inhibition, cell reporter | Potency, µM (doses to about 37.8 µM), for the others: top-dose activity change, negative = inhibition, usual class: inhibitors | hit rate 1.8% among 300,000 | AID 540276; calls by dose curve; tested in HEK293 cells; note: potency is the fitted concentration of half-maximal effect
VACV Venus inh – inhibitors of vaccinia virus (Venus reporter); Potency, µM (top dose mostly 36.5 µM), for inactives: top-dose activity change, negative = inhibition, actives largely listed as inhibitors; hit rate 0.46% among 330,000; Vaccinia virus Venus reporter expression, fluorescence; AID 720580; calls by dose curve; tested in A549 cells; note: potency is the fitted concentration of half-maximal effect; nearly all actives have a fitted effect of over 30% in size
LASV entry inh – Lassa virus entry inhibition; AID 540256; Lassa virus pseudotype entry inhibition, cell reporter; Potency, µM (top dose mostly 37.9 µM), for the others: top-dose activity change, negative = inhibition, most hits filed as inhibitors; hit rate 1.2% among 300,000; calls by dose curve; tested in HEK293 cells; note: potency is the fitted concentration of half-maximal effect; nearly all actives have a fitted effect of over 50% in size
HCMV inh – human cytomegalovirus inhibition. HFF cells, HCMV-luciferase reporter, 72 h; hits give low values. activity change, negative = inhibition, % at 57.5 µM. hit rate 4.5% among 410,000. AID 1259415; in the data active = activity change below about -60%; inconclusive = no clear call, values can overlap the other calls; inactive = above about -39%
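Luciferase read-out from HCMV-luciferase-infected HFFs (MOI 1 PFU/cell) 72 h post infection at 37C; compounds added after 16 h cell attachment; activity normalized between buffer-only basal and Salinomycin (10uM) inhibitor controls.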
* marks the source's active call; other numbers are inactive results; i = inactive; ? = inconclusive; nt = no result shown; ! = a repeat was not active; [ ] = remark or other dose. Shown are actives, neighbours in structure and some others; about 6.5% of the full set was active somewhere. % is set by controls: 0 for no effect and ±100 for the full control effect.

SMILES | VACV mCherry inh | FMDV inh | Marburg entry inh | VACV Venus inh | LASV entry inh | HCMV inh
COc1cc(/C=C\C(=O)NCc2ccc3c(c2)cc(C)n3C)cc(OC)c1OC | i | ? | 5.2µM* | -3% | ? | 12
Cc1cccc(CNC(=O)c2cnn(-c3nccc(-c4cc(C)sc4C)n3)c2C)n1 | -4% | -8% | nt | -1% | nt | nt
O=C(COC(=O)C1CC1)NCCNC(=O)COC(=O)C1CC1 | -12% | -12% | 3%[46.1 µM] | -7% | -13% | -30
COc1ccc(N2CCN(C(=O)CN(C)S(=O)(=O)c3cccs3)CC2)cc1 | -5% | -7% | 21%[46.1 µM] | -16% | -12% | -100*!
COc1cc(OC)c(N(C)C(=O)c2nn(C)c3c2CSc2ccccc2-3)cc1Cl | -12% | 7% | 4%[46.1 µM] | -3% | 5%[46.1 µM] | 18
Cc1ccc(NC(=O)c2c(C)oc3ccc(O)c(CN4CCCCCC4)c23)cc1 | -6%[7.34 µM] | ? | ? | -5%[7.34 µM] | ? | -85*
Cc1c(O)nc(SCC(=O)Nc2cccc(C(F)(F)F)c2)n(-c2ccccc2)c1=O | i | -21% | -14% | -11% | 11% | -104*
COc1ccc(NC(=S)Nc2ccc(N(C)C(C)=O)cc2)cc1 | 3% | -3% | 1%[14.2 µM] | 3% | 4% | -98*
COC(=O)[C@@H]1[C@@H](CO)[C@@H]2Cn3c(ccc(Br)c3=O)[C@H]1N2S(=O)(=O)c1cccc(C)c1 | nt | nt | nt | nt | nt | -2
COc1ccc(NC(=O)CCn2nc(-c3ccc(Cl)cc3)c3ccccc3c2=O)cc1 | -19% | -3% | 12%[46.1 µM] | -23% | 22%[46.1 µM] | -3
Cc1cc(C)cc(NC(=O)CCCn2c(=O)c3cccn3c3ccccc32)c1 | 0% | -14% | nt | -6% | ? | -18
NC(N)=Nc1nc2cc([N+](=O)[O-])ccc2o1 | nt | 28% | nt | nt | nt | -71*
Cc1ccc(N(CC(=O)N2CCN(c3cccc(Cl)c3)CC2)S(=O)(=O)c2c(C)noc2C)cc1 | -17% | -14% | ? | -15% | ? | -20
O=C1NC(=O)N(Cc2ccc(F)cc2)C(=O)/C1=C\c1ccoc1 | i[7.34 µM] | -28% | 10%[46.1 µM] | 9%[7.34 µM] | -14% | ?
COc1ccccc1NC(=S)N(Cc1ccccn1)Cc1ccccc1Cl | 8% | 26% | ? | 10% | 2% | -63*
CCOC(=O)COc1ccc(CC)cc1C(=O)c1ccn2nc(-c3ccc(C)cc3)cc2n1 | -18% | -5% | ? | -7% | ? | -13
Cc1ccc(C)c(N(C(=O)c2nsc(Cl)c2Cl)C(C(=O)NC2CCCC2)c2ccc(O)cc2)c1 (centres undefined) | ? | -7% | ? | ? | ? | -31
COc1ccc(OC)c(CN2C(=O)CSCC2(C)C(=O)Nc2c(C)cccc2C)c1 (centres undefined) | i | 0% | nt | 0% | nt | 8
CC1(C)c2ccccc2-n2c1cc1oc(=O)cc(O)c1c2=O | -1% | -29% | -7%[46.1 µM] | -14% | -14%[46.1 µM] | -25
O=C(c1ccc2c(c1)OCCO2)N1CCN(c2ccc(C(F)(F)F)cn2)CC1 | -4% | ? | nt | -21% | nt | -60*
CCc1nc2sc3c(c2c(=O)n1NC(=O)CCl)CCCC3 | nt | ? | -25% | nt | 2% | -74*
C=CS(=O)(=O)N(Cc1ccccc1Br)[C@H](CO)Cc1ccccc1 | ? | ? | nt | 1.1µM* | nt | -21
COc1ccccc1C(=O)Nc1ccc(NC(=O)c2ccco2)cn1 | i | 27% | ? | -13% | 22% | 17
COc1ccc(NC(=O)c2ccccc2)cc1NS(=O)(=O)c1ccc(F)cc1 | -17% | 1% | -7% | -5% | -3% | -21
Cc1ccc(NC(=S)N2CCN(S(C)(=O)=O)CC2)cc1Cl | -17% | 16% | ? | -17% | -8% | 12
COc1cc(SC)ccc1C(=O)NC(C)C | i | 1% | ? | -7% | -12% | -12
COC(=O)c1ccc(COc2cc(O)c3c(c2)OC(C)(C)CC3=O)cc1 | -17% | -21% | -9% | -10% | -6% | -8

Source: PubChem BioAssay
